Source: PubChem BioAssay AID1159580 (chemical genetic matrix, 2015)
Screen size: about 5,500 compounds; about 2,000 (36%) were called active. Inconclusive results (about 18%) are left out. Rule as the data show it: active = normalized growth mostly below about 0.91 (no sharp cut-off); inconclusive = no clear call, values can overlap the other calls; inactive = mostly above about 0.92. Some of the results follow.

Experiment: chemical genetic growth profiling, strain panel (AID 1159580);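 also: tested at 20 µM; growth read once vehicle control cultures reached saturation at 30 °C; 1 = growth at the plate median or of vehicle wells; lower values mean less growth of the strain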
Conditions: growth OD

Measured: normalized growth

O=C(O)CCCCC1SCC2NC(=O)NC21 (centres undefined)
inactive: S. cerevisiae deletion strains, locus YJL187C, strain SWE1, active compounds read low 0.991 | S. cerevisiae deletion strains, locus YJR043C, strain POL32, active compounds read low 0.971 | S. cerevisiae deletion strains, locus YJR066W, strain TOR1, active compounds read low 0.983 | S. cerevisiae deletion strains, locus YKL009W, strain mrt4, active compounds read low 0.994 | S. cerevisiae deletion strains, locus YKL068W, active compounds read low 1.01 | S. cerevisiae deletion strains, locus YKL085W, strain MDH1 (second series), active compounds read low 1.01 | S. cerevisiae deletion strains, locus YKL085W, strain MDH1, active compounds read low 1.01 | S. cerevisiae deletion strains, locus YKL160W, strain elf1, active compounds read low 1 | S. cerevisiae deletion strains, locus YKL190W, strain CNB1, active compounds read low 1.03 | S. cerevisiae deletion strains, locus YKR001C, strain vps1, active compounds read low 1 | S. cerevisiae deletion strains, locus YKR026C, strain gcn3, active compounds read low 0.982 | S. cerevisiae deletion strains, locus YKR091W, strain srl3, active compounds read low 0.992 | S. cerevisiae deletion strains, locus YLL001W, strain dnm1, active compounds read low 0.989 | S. cerevisiae deletion strains, locus YLL026W, active compounds read low 0.982 | S. cerevisiae deletion strains, locus YLL041C, strain sdh2, active compounds read low 0.977 | S. cerevisiae deletion strains, locus YLR027C, strain aat2, active compounds read low 0.994 | S. cerevisiae deletion strains, locus YLR039C, strain RIC1, active compounds read low 1.06 | S. cerevisiae deletion strains, locus YLR058C, strain SHM2, active compounds read low 1.01 | S. cerevisiae deletion strains, locus YLR102C, strain apc9, active compounds read low 0.998 | S. cerevisiae deletion strains, locus YLR113W, strain HOG1, active compounds read low 0.991 | S. cerevisiae deletion strains, locus YLR221C, strain rsa3, active compounds read low 1.01 | S. cerevisiae deletion strains, locus YLR258W, strain gsy2, active compounds read low 0.995 | S. cerevisiae deletion strains, locus YLR262C, strain YPT6 (second series), active compounds read low 0.992 | S. cerevisiae deletion strains, locus YLR262C, strain YPT6, active compounds read low 1.02 | S. cerevisiae deletion strains, locus YLR268W, strain sec22, active compounds read low 0.99 | S. cerevisiae deletion strains, locus YLR320W, strain mms22, active compounds read low 0.999 | S. cerevisiae deletion strains, locus YLR330W, strain CHS5, active compounds read low 1.01 | S. cerevisiae deletion strains, locus YLR342W, strain FKS1 (second series), active compounds read low 1 | S. cerevisiae deletion strains, locus YLR342W, strain FKS1, active compounds read low 0.972 | S. cerevisiae deletion strains, locus YLR357W, strain rsc2, active compounds read low 0.962 | S. cerevisiae deletion strains, locus YLR370C, strain arc18, active compounds read low 0.998 | S. cerevisiae deletion strains, locus YLR371W, strain rom2, active compounds read low 1.02 | S. cerevisiae deletion strains, locus YLR384C, strain iki3, active compounds read low 0.985 | S. cerevisiae deletion strains, locus YLR418C, strain cdc73, active compounds read low 1.02 | S. cerevisiae deletion strains, locus YML016C, strain PPZ1, active compounds read low 1.01 | S. cerevisiae deletion strains, locus YML032C, strain rad52, active compounds read low 0.983 | S. cerevisiae deletion strains, locus YML120C, strain ndi1, active compounds read low 0.976 | S. cerevisiae deletion strains, locus YML124C, strain tub3, active compounds read low 0.996 | S. cerevisiae deletion strains, locus YMR058W, strain fet3, active compounds read low 0.984 | S. cerevisiae deletion strains, locus YMR078C, strain ctf18, active compounds read low 1.02 | S. cerevisiae deletion strains, locus YMR125W, strain sto1, active compounds read low 0.989 | S. cerevisiae deletion strains, locus YMR129W, active compounds read low 0.997 | S. cerevisiae deletion strains, locus YMR205C, strain PFK2, active compounds read low 1 | S. cerevisiae deletion strains, locus YMR223W, strain ubp8, active compounds read low 1 | S. cerevisiae deletion strains, locus YMR231W, strain pep5, active compounds read low 0.997 | S. cerevisiae deletion strains, locus YMR307W, strain GAS1, active compounds read low 1.01 | S. cerevisiae deletion strains, locus YNL067W, strain RPL9B, active compounds read low 1 | S. cerevisiae deletion strains, locus YNL071W, strain lat1, active compounds read low 0.979 | S. cerevisiae deletion strains, locus YNL183C, strain NPR1, active compounds read low 0.984 | S. cerevisiae deletion strains, locus YNL209W, strain ssb2, active compounds read low 0.995 | S. cerevisiae deletion strains, locus YNL233W, strain BNI4, active compounds read low 0.99 | S. cerevisiae deletion strains, locus YNL248C, strain rpa49, active compounds read low 0.982 | S. cerevisiae deletion strains, locus YNL250W, strain rad50, active compounds read low 1.01 | S. cerevisiae deletion strains, locus YNL271C, strain bni1, active compounds read low 0.996 | S. cerevisiae deletion strains, locus YNL298W, strain CLA4, active compounds read low 1 | S. cerevisiae deletion strains, locus YNL307C, strain MCK1, active compounds read low 0.997 | S. cerevisiae deletion strains, locus YNL322C, strain KRE1 (second series), active compounds read low 0.973 | S. cerevisiae deletion strains, locus YNR049C, strain mso1, active compounds read low 0.978 | S. cerevisiae deletion strains, locus YNR052C, strain pop2, active compounds read low 0.996 | S. cerevisiae deletion strains, locus YOL006C, strain TOP1, active compounds read low 1.09 | S. cerevisiae deletion strains, locus YOL012C, strain htz1 1.05 | S. cerevisiae deletion strains, locus YOL147C, strain pex11, active compounds read low 1 | S. cerevisiae deletion strains, locus YOR001W, strain rrp6, active compounds read low 0.987 | S. cerevisiae deletion strains, locus YOR061W, strain CKA2, active compounds read low 1 | S. cerevisiae deletion strains, locus YOR069W, strain VPS5, active compounds read low 1.01 | S. cerevisiae deletion strains, locus YOR070C, strain gyp1, active compounds read low 1 | S. cerevisiae deletion strains, locus YOR080W, strain dia2, active compounds read low 0.978 | S. cerevisiae deletion strains, locus YOR083W, strain WHI5, active compounds read low 0.992 | S. cerevisiae deletion strains, locus YOR106W, strain vam3, active compounds read low 0.975 | S. cerevisiae deletion strains, locus YOR136W, strain idh2, active compounds read low 0.986 | S. cerevisiae deletion strains, locus YOR144C, strain elg1, active compounds read low 0.988 | S. cerevisiae deletion strains, locus YOR184W, strain ser1, active compounds read low 0.956 | S. cerevisiae deletion strains, locus YOR231W, strain MKK1, active compounds read low 1.01 | S. cerevisiae deletion strains, locus YOR265W, strain rbl2, active compounds read low 1.01 | S. cerevisiae deletion strains, locus YOR270C, strain vph1, active compounds read low 1.01 | S. cerevisiae deletion strains, locus YOR290C, strain snf2, active compounds read low 0.977 | S. cerevisiae deletion strains, locus YOR316C, strain cot1, active compounds read low 1 | S. cerevisiae deletion strains, locus YPL051W, strain arl3, active compounds read low 1.01 | S. cerevisiae deletion strains, locus YPL078C, strain atp4, active compounds read low 0.955 | S. cerevisiae deletion strains, locus YPL106C, strain sse1, active compounds read low 0.994 | S. cerevisiae deletion strains, locus YPL240C, strain hsp82, active compounds read low 0.98 | S. cerevisiae deletion strains, locus YPL241C, strain CIN2, active compounds read low 1.01 | S. cerevisiae deletion strains, locus YPL256C, strain CLN2, active compounds read low 1 | S. cerevisiae deletion strains, locus YPR119W, strain clb2, active compounds read low 0.992 | S. cerevisiae deletion strains, locus YPR141C, strain kar3, active compounds read low 1.01 | S. cerevisiae deletion strains, locus YPR163C, strain tif3, active compounds read low 1.01 | S. cerevisiae deletion strains, locus YPR167C, strain met16, active compounds read low 1 | S. cerevisiae deletion strains, strain wtn01, active compounds read low 0.992 | S. cerevisiae strains, strain wild type, active compounds read low 1.01
